Reference: PubChem BioAssay AID1347423 (Functional Genomics Laboratory (NCATS/FGL), 2020)
Out of some 52,000 sequences screened, about 210 (0.4%) were called active.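 The calls were made as follows: active = gene whose silencing raises cell survival under the drug, median off-target-corrected z-score across its silencing RNAs 2 or more; inactive = the rest.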 Only a selection was taken, and actives are over-represented in it overall.

Assay: Resistance to Poly (ADP-Ribose) Polymerase inhibitor: Gene Identification via Genome-wide siRNA Screen
Conditions: mouse BRCA2 R2336H ES cells, olaparib, CellTiter-Glo viability; hits give high values
Outline: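 Genome-wide siRNA screen (3 siRNAs/gene, 20 nM) in mouse ES cells carrying hypomorphic BRCA2 R2336H; olaparib 500 nM added 48 h post-transfection, CellTiter-Glo viability 72 h later. Normalized to plate-median negative control; MAD z-scores, gene median, seed-adjusted.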

Row | Sequence | z-score
1 | GGAGACAGUAAUAGCUCAUTT against Trp53bp1 | 2.14 (active)
2 | GGCUGUAAUGAGGACUGAUTT against Deb1 | -1.92 (inactive)
3 | CGGCAGGAUGAAUGAGAUCTT against Bccip | 0.692 (inactive)
4 | GCUUGUCUCACACAGCUCUTT against Olfr401 | -0.379 (inactive)
5 | CCUAAAACUCACCAUAGAGTT against Nfatc3 | -0.0858 (inactive)
6 | GGACCACCUAAGUUUAAGCTT against Pde6g | 2.55 (active)
7 | CCCAGGACUCAUGAUUACATT against Tas2r134 | -1 (inactive)
8 | GCGAACGAAGCAUAAAUGGTT against Mettl1 | -0.126 (inactive)
9 | CCUUCUGGUGCUUUUAGAGTT against Tlm | 0.431 (inactive)
10 | GGGCAGAGUGAUGUUGUCATT against Gsdmdc1 | -1.93 (inactive)
11 | GCCUGGAUUCAGAAGCUACTT against Ugt1a1 | 0.72 (inactive)
12 | GCUCUGCUAGUCAACUGCATT against Nrip2 | 0.681 (inactive)
13 | GGAAUGUCCACAUUUUGUATT against Tigd5 | 0.00592 (inactive)
14 | GGACAAGGAUAGUAGUAAGTT against Adprt1 | 3.83 (active)
15 | GGAAGAUGUCCAAACCCGCTT against Tm4sf7 | 0.167 (inactive)
16 | CCGUGGGACCAGAGUUAAATT against Gm253 | 1.99 (inactive)
17 | GGCCGACAAGCGAUCAAAATT against AU040829 | -0.237 (inactive)
18 | GGAUCCAAGUUCCUGGCUCTT against A330096I21Rik | -0.601 (inactive)
19 | GGAGUUUGAGACACUCUGCTT against Apg4d | 0.266 (inactive)
20 | GCGGAUUUAGUGGCUGGCUTT against Opn5 | -2.04 (inactive)
21 | GGACUACCUCACACUCUUCTT against Oprs1 | -0.235 (inactive)
22 | GGCAUUGUGAAGCUGAAACTT against Ptpn9 | 1.93 (active)
23 | CCAAGUUCACAAUUGUUCUTT against Gm457 | -0.19 (inactive)
24 | GGUACAGGAAAAAAGAAGATT against Msl31 | -0.435 (inactive)
25 | CCCAGAGGUUCCCGUCAAUTT against Hmgb3 | 1.9 (active)
26 | GGACAAGCUCCAAAACAACTT against Sfrs4 | -1.45 (inactive)
27 | GGGCUAAAGUUGAUAAUAATT against Psmc3 | -3.32 (inactive)
28 | GCAGUAUAUCCUACAUUGGTT against Olfr510 | 1.69 (active)
29 | GAAGAUCCACUUCAUCGCCTT against Psmb10 | -1.82 (inactive)
